In the library only some 3.9% were active in any assay of this set; here they are far more common.
3CLpro inhibitor: SARS-CoV 3CLpro protease inhibition. recombinant SARS-CoV 3CLpro, quenched FRET peptide cleavage. inhibition, % at 6 µM. actives 0.14% (n = 290,000). P0C6X7. AID 1706; in the data active = inhibition above about 12%
FBA Mtb inh: inhibits M. tuberculosis FBA enzyme; purified M. tuberculosis FBA, fluorescence read-out; actives 2.3% (n = 360,000); inhibition, % at 1 µM; in the data active = inhibition above about 27%
Target sequence (P9WQA3 whole entry, looked up): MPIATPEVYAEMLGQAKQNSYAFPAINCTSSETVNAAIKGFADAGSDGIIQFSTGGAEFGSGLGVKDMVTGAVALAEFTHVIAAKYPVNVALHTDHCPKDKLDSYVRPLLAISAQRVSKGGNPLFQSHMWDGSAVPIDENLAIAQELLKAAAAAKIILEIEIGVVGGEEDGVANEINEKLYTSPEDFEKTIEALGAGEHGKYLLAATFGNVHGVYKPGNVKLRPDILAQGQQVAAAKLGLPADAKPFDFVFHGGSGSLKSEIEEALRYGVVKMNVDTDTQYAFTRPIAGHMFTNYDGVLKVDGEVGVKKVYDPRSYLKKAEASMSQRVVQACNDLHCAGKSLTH
BH1578 lux ind: induces V. cholerae light production without autoinducers | V. cholerae BH1578 lux reporter, luminescence, 6 h | activation, % at 18.7 µM | actives 0.16% (n = 350,000) | AID 588436; in the data active = activation mostly above about 9.7%, no sharp cut-off
GDH-TPI counter: GDH-TPI coupled enzyme inhibition counter-screen; inhibition, % at 4.8 µM; actives 1.2% (n = 360,000); GDH-TPI coupled enzyme counterscreen, NADH absorbance; in the data active = inhibition above about 30%
PrPC surface inh: inhibitors of human cell surface prion protein PrPC | P04156 | actives 0.43% (n = 370,000) | inhibition, % at 13.8 µM | AID 720596 | TR-FRET read-out; in the data active = inhibition above about 24%
A number is an active result; . = inactive; / = no result shown; + = active, no number; ! = a repeat was not active.

SMILES	3CLpro inhibitor	FBA Mtb inh	BH1578 lux ind	GDH-TPI counter	PrPC surface inh
Cc1ccc(S(=O)(=O)N2CCN(CC(=O)NC(=O)NCc3ccccc3)CC2)cc1C	.	.	.	.	.
O=C(Cc1ccc(Cl)cc1)NCCCn1ccnc1	.	.	.	.	.
O=C1NC(=S)N/C1=C\C=C\c1ccccc1	.	.	.	33	.
NS(=O)(=O)c1ccc(NC(=O)/C=C/c2cccs2)cc1	.	.	.	72.5	.
Clc1ccc(-c2nc3ncccn3c2Cl)cc1	.	+	.	.	/
COc1ccc(-c2cc3nc4n(c(=O)c3s2)CCC4)cc1	.	+	.	.	.
O=C(N/N=C/c1ccc([N+](=O)[O-])cc1)c1ccc(NS(=O)(=O)c2cccs2)cc1	/	.	.	41.2	.
CCCCC(=O)Nc1ncc2c(n1)CC(C)(C)CC2=O	.	147	.	.	.
C/C(=N\NC(=O)c1ccc(N(C)C)cc1)c1ccc(C)c(C)c1	.	.	.	.	.
Cc1ccc2c(c1)COc1c3ccc(C(=O)N[C@@H](CO)C(C)C)cc3nn1-2	/	32.6	.	.	.
Cc1nnc(N2CCN(C)CC2)c2nn(-c3ccc(Cl)cc3)c(C)c12	.	/	/	/	/
COc1ccc(C(=O)NNC(=S)NC(=O)c2cccc([N+](=O)[O-])c2)cc1	/	.	.	35.2	.
O=C(NCCCN1CCCC1=O)Nc1ccccc1F	.	.	.	.	.
CCOc1ccc(N2CC(C(=O)Nc3nnc(C4CCCCC4)s3)CC2=O)cc1 (stereo not drawn)	.	.	.	.	.
CCOC(=O)CC1C(=O)NCCN1C(=O)c1cc2c(=O)n3ccccc3nc2s1 (stereo not drawn)	.	/	/	/	/
CC(C)C[C@@H]1COc2cc(N3CCOCC3)ccc2S(=O)(=O)N1	/	/	/	/	.
N#C/C(=C\C=C\c1ccccc1)C(=O)NCc1ccco1	.	.	.	63.4	.
O=C(N/N=C/c1ccc2c(c1)OCO2)c1ccc(NC(=O)c2ccccc2Cl)cc1	.	.	.	35.3	.
COc1ccccc1OCC(=O)n1cc(C(=O)c2cc(Cl)cc(Cl)c2O)cn1	.	.	.	.	.
CCCCNC(=O)c1ccccc1C(=O)NCCCC	.	.	.	.	.
N#C/C(=C\c1ccccc1)C(=O)NNS(=O)(=O)c1ccc(Br)cc1	/	.	.	.	.
Cn1ncc([N+](=O)[O-])c1C(=O)Nc1ccc(-c2nc3ccccc3o2)cc1	.	.	.	.	.
O=C1OCCN1C(=O)[C@H]1[C@H](c2ccc([N+](=O)[O-])cc2)C(c2ccc(F)cc2)=NN1c1ccccc1	/	.	.	.	.
O=C(Nc1ccccc1Br)C1CC(=O)N(c2ccc3c4c(cccc24)CC3)C1 (stereo not drawn)	.	.	.	.	.
CCN(CC)c1ccc(-c2nn3c(-c4n[nH]c5c4CCC5)nnc3s2)cc1	.	39.9	.	.	.
SMILES	3CLpro inhibitor	FBA Mtb inh	BH1578 lux ind	GDH-TPI counter	PrPC surface inh
CCOC(=O)c1c(N)n(Cc2ccc(OC)cc2)c2nc3ccccc3nc12	.	/	/	/	.
O=c1c(O)c(-c2ccccc2)oc2cc(O)cc(O)c12	/	.	.	.	.
Cc1ccc(C(=O)NN=Cc2ccc3c(c2)OCO3)cc1	/	.	.	35	.
O=S(=O)(N1CCCCC1)n1nnc2cc3ccccc3cc21	/	/	/	/	.
c1ccc(COCCc2cn(Cc3ccccc3)c3ccccc23)cc1	/	/	/	/	.
O=C(CSc1ccc2nnc(CCNS(=O)(=O)c3ccccc3)n2n1)Nc1nc2ccccc2s1	.	.	.	.	.
Nc1ccc(CC(N)c2csc(Nc3ncccn3)n2)cc1 (stereo not drawn)	/	.	.	.	.
COc1ccc(CNc2oc(-c3cccc4ccccc34)nc2C#N)cc1	.	147	.	.	.
COc1ccc(/C(C)=N/NC(=O)c2ccc(N(C)C)cc2)cc1	.	.	.	35	.
Cc1cc(C)c2nc(SCC(=O)NCCC3=CCCCC3)cc(C)c2c1	.	.	.	.	.
COC(=O)c1nc(-c2ccc(C)cc2)oc1N(C)C	.	115	.	.	.
O=C(/C=C/c1cccs1)Nc1ccc(S(=O)(=O)Nc2ncccn2)cc1	.	.	.	44.9	.
CC12CCC(C(=O)Nc3cccc(Cl)c3Cl)([C@H](Br)C1=O)C2(C)C (stereo partly drawn)	.	113.1	.	.	.
CCOc1cc(/C=C(/C#N)c2ccc(F)cc2)ccc1OCc1ccc(C(=O)O)o1	.	.	.	33.8	.
COc1ccc(S(=O)(=O)N2CCc3ccccc32)cc1C(=O)N1CCOCC1	/	.	.	.	.
CC(OC(=O)CNC(=O)C12CC3CC(CC(C3)C1)C2)C(=O)Nc1ccc(S(N)(=O)=O)cc1 (stereo not drawn)	.	.	.	.	.
Cc1nn(CCC(N)=O)c2nc(-c3cccs3)cc(C(F)(F)F)c12	.	153	.	31	.
COCc1cc(=O)n2[nH]c(-c3cccc(Br)c3)cc2n1	.	.	.	.	.
Clc1ccc2nc(CSc3nncn3-c3ccccc3)cn2c1	.	.	.	.	.
CCS(=O)(=O)N1Cc2ccccc2CC1C(=O)NC(C)C12CC3CC(CC(C3)C1)C2 (stereo not drawn)	.	.	.	.	31
O=C(N/N=C/c1ccc(Br)o1)c1ccc2c(c1)OCCO2	.	.	.	41	.
COc1ccc2cc(/C(C)=N/NC(=O)c3cc(C)oc3C)ccc2c1	/	198	.	.	.
OCc1cc(C(O)CNCCCCCCOCCCCc2ccccc2)ccc1O (stereo not drawn)	.	27.5	.	.	.
CC(C)Nc1cc(C(C)(C)C)nc2c(-c3ccccc3)cnn12	.	29	.	.	.
COc1ccccc1N1CCN(CC(O)COc2cccc3ccccc23)CC1 (stereo not drawn)	17!	.	.	.	.
SMILES	3CLpro inhibitor	FBA Mtb inh	BH1578 lux ind	GDH-TPI counter	PrPC surface inh
COc1cccc(C(=O)Cn2c(=O)n(CC3CCCO3)c(=O)c3ccccc32)c1 (stereo not drawn)	.	.	.	.	.
CCn1c(-c2sc(-c3ccccc3)nc2C)n[nH]c1=S	.	.	.	.	.
COc1ccc(CNc2nc3nc(C)c(Cl)c(C)n3n2)cc1	.	.	.	.	.
CCOC(=O)[C@]12Cc3ccc(C)cc3[C@H]1N(C1CCCCC1)C(=O)c1ccccc12	/	/	/	/	33
O=C(C1CCC(=O)N(C2CCCC2)C1)N1CCC(Oc2ccccc2Cl)CC1 (stereo not drawn)	.	.	.	.	.
CCOC(=O)[C@]12Cc3ccccc3[C@H]1N(C(C)C)C(=O)c1ccccc12	/	/	/	/	.
Cc1cc(C)cc(NC(=O)CSc2nc(N)c(NC(=O)c3cccs3)c(=O)[nH]2)c1	.	.	.	.	.
CC(=O)N1CCN(C(=O)c2ccc(CNC(=O)c3cccc(Br)c3)cc2)CC1	/	/	/	/	.
COCCNC(=O)c1ccc2c3n(nc2c1)-c1ccc(C)cc1CO3	/	48.8	.	.	.

Screening results as filed in PubChem BioAssay.
